This is an account of results in PubChem BioAssay (NCI).

Each structure is given as a SMILES string. About 83,000 compounds went through this panel and 20% of them were active in at least one assay; those are over-represented in the sample as a whole.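 How to read the values: 0–100, growth inhibition (40 = 60% inhibited); 0, no net growth; -100 to 0, cell death (-40 = 40% of starting cells died; -100 = all dead).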 A number with no mark means an inactive call. Active and inactive are the calls of the source. Rule for the calls: active = growth percent below 10; inactive = the rest.

The assay deals with HL-60(TB) leukemia. As to the kind of experiment: NCI-60 one-dose screen, 48 h (100 = growth as untreated, 0 = no growth, -100 = all killed). The conditions noted are these: 10 µM unless noted.
For the compound `CNC1=C(Br)C(=O)c2c(C(=O)OC)c(C)nc(C)c2C1=O`, the growth was 24.5%. Next, `Cl.Fc1c[c-]c(-c2ccccn2)c(F)c1.[Pt].c1ccc(P(c2ccccc2)C([PH+](c2ccccc2)c2ccccc2)[PH+](c2ccccc2)c2ccccc2)cc1`: 8.71% (active). As to `Cc1ccc(Nc2nc(N)nc(Nc3ccc4ccccc4c3)n2)cc1`, the growth was 22.5%. Turning to `COc1ccc(-c2cc(C(=O)Nc3nc4cc(C)c(C)cc4s3)nc3cc(-c4ccccc4)nn23)cc1OC`, the growth was 98.2%. With `Cc1ccc(NC(=S)N/C=C(\c2ccccc2)S(=O)Cc2ccccc2)c(C)c1` (stereo not drawn) the figure was 96.8%; with `CCc1c2c(nc3ccc(OC(=O)OCc4ccc(B5OC(C)(C)C(C)(C)O5)cc4)cc13)-c1cc3c(c(=O)n1C2)COC(=O)[C@]3(O)CC`, 12%; with `CC1=CC(=O)N(c2cccc3c(N4C(=O)C=C(C)C4=O)cccc23)C1=O`, -1.53% (active). For the compound `CCN(CCNc1ccc(C)c2sc3ccccc3c(=O)c12)CC(C)(C)O`, the growth is 43.5%. Turning to `COc1ccc(-c2cn[nH]c2-c2cc(OC)c3c(c2)OCO3)cc1`, the growth was -29% (active). As for `C=CC1(C)C(O[Si](C)(C)C(C)(C)C)CC2C3OC(=O)NC31c1cccc3c1[C@H](C(=O)N3C)C2(C)C` (stereo partly drawn), the growth was 22.9%. With `CC[C@H](Nc1ncnc2nc[nH]c12)c1nc2cccc(F)c2c(=O)n1-c1ccccc1` the figure was 66.8%.

With `NC(N)=N/N=C/c1ccc(Br)cc1`, the growth was -0.0458% (active).

As to `CCOC(=O)C1=NN(c2ccc(Cl)cc2)C2C3N(c4ccc(Cl)cc4)N=C(C(=O)OCC)N3c3ccccc3N12` (stereo not drawn), the growth is -67.8% (active).
